Test results: PubChem BioAssay AID1159580 (chemical genetic matrix, 2015)
Values joined by “and” are separate entries in the source; they are usually repeats but may differ in a detail not shown here. Equal entries are not always repeated. In all, about 5,500 compounds went through this assay and about 2,000 (36%) were called active. Roughly 18% stayed inconclusive and do not appear here. Cut-off read from the data, not from the text of the source: active = normalized growth mostly below about 0.91 (no sharp cut-off); inconclusive = no clear call, values can overlap the other calls; inactive = mostly above about 0.92. The list shows a part of the results.

Assay: chemical genetic growth profiling, strain panel (AID 1159580);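 note: tested at 20 µM; growth read once vehicle control cultures reached saturation at 30 °C; 1 = growth at the plate median or of vehicle wells; lower values mean less growth of the strain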
Settings: S. cerevisiae deletion strains, growth OD

Measured: normalized growth

CC(=O)OCC(=O)[C@@]12OC(C)(C)O[C@@H]1CC1C3C[C@H](F)C4=CC(=O)C=C[C@]4(C)[C@@]3(F)[C@@H](O)C[C@@]12C (some centres not stated)
inactive: locus YAL013W, strain DEP1, stronger effect = lower value 1 | locus YAL021C, strain ccr4, stronger effect = lower value 1.01 | locus YAL026C, strain drs2, stronger effect = lower value 1.02 | locus YAL030W, strain snc1, stronger effect = lower value 1.02 | locus YBL061C, strain skt5, stronger effect = lower value 1.03 | locus YBR009C, strain hhf1, stronger effect = lower value 1.01 | locus YBR021W, strain FUR4, stronger effect = lower value 0.996 | locus YBR023C, strain chs3, stronger effect = lower value 1.03 | locus YBR171W, strain sec66, stronger effect = lower value 1.03 | locus YBR229C, strain ROT2, stronger effect = lower value 1.01 | locus YBR231C, strain swc5, stronger effect = lower value 0.989 | locus YBR279W, strain paf1, stronger effect = lower value 1.03 | locus YCL011C, strain gbp2, stronger effect = lower value 1.04 | locus YCL016C, strain dcc1, stronger effect = lower value 1.03 | locus YCL029C, strain bik1, stronger effect = lower value 1.01 | locus YCL061C, strain MRC1, stronger effect = lower value 1.01 | locus YCL069W, strain vba3, stronger effect = lower value 1.02 | locus YCR088W, strain abp1, stronger effect = lower value 1.02 | locus YDL005C, strain med2, stronger effect = lower value 1.03 | locus YDL035C, strain GPR1, stronger effect = lower value 0.99 | locus YDL040C, strain nat1, stronger effect = lower value 1.02 | locus YDL074C, strain BRE1, stronger effect = lower value 1.01 | locus YDL101C, strain DUN1, stronger effect = lower value 1.01 | locus YDL134C, strain PPH21, stronger effect = lower value 0.99 | locus YDL185W, strain tfp1, stronger effect = lower value 1.02 | locus YDL192W, strain arf1, stronger effect = lower value 1.02 | locus YDR001C, strain nth1, stronger effect = lower value 1.02 | locus YDR069C, strain doa4, stronger effect = lower value 0.998 | locus YDR101C, strain arx1, stronger effect = lower value 0.965 | locus YDR137W, strain rgp1, stronger effect = lower value 1.03 | locus YDR150W, strain NUM1, stronger effect = lower value 1.01 | locus YDR159W, strain sac3, stronger effect = lower value 0.989 | locus YDR162C, strain NBP2, stronger effect = lower value 0.989 | locus YDR195W, strain ref2 0.999 | locus YDR297W, strain sur2, stronger effect = lower value 1.02 | locus YDR318W, strain mcm21, stronger effect = lower value 1.02 | locus YDR334W, strain swr1, stronger effect = lower value 1.02 | locus YDR335W, strain msn5, stronger effect = lower value 1.03 | locus YDR388W, stronger effect = lower value 1.01 | locus YDR392W, strain spt3, stronger effect = lower value 0.981 | locus YDR502C, strain sam2, stronger effect = lower value 1 | locus YEL003W, strain gim4, stronger effect = lower value 1.02 | locus YEL037C, strain rad23, stronger effect = lower value 1.02 | locus YEL061C, strain CIN8 (second series), stronger effect = lower value 1.02 | locus YEL061C, strain CIN8, stronger effect = lower value 1.01 | locus YER015W, strain faa2, stronger effect = lower value 1.02 | locus YER016W, strain bim1, stronger effect = lower value 1.01 | locus YER110C, stronger effect = lower value 1.02 | locus YER111C, strain swi4, stronger effect = lower value 1.04 | locus YER155C, strain BEM2 (second series), stronger effect = lower value 0.995 | locus YER155C, strain BEM2, stronger effect = lower value 1.01 | locus YER167W, strain BCK2, stronger effect = lower value 0.996 | locus YFR010W, strain ubp6, stronger effect = lower value 1.01 | locus YGL078C, strain dbp3, stronger effect = lower value 1.02 | locus YGL086W, strain mad1, stronger effect = lower value 0.992 | locus YGL167C, strain pmr1, stronger effect = lower value 1.02 | locus YGL173C, strain kem1, stronger effect = lower value 1.02 | locus YGL227W, strain vid30, stronger effect = lower value 1.03 | locus YGL240W, strain doc1, stronger effect = lower value 1.01 | locus YGL248W, strain PDE1, stronger effect = lower value 1.01 | locus YGL253W, strain hxk2, stronger effect = lower value 1.01 | locus YGR135W, strain pre9, stronger effect = lower value 1.07 | locus YGR252W, strain gcn5, stronger effect = lower value 1.1 | locus YHR013C, strain ard1, stronger effect = lower value 1.04 | locus YHR027C, strain rpn1, stronger effect = lower value 1.02 | locus YHR030C, strain SLT2, stronger effect = lower value 0.995 and 0.988 | locus YHR079C, strain IRE1 (second series), stronger effect = lower value 1.01 | locus YHR079C, strain IRE1, stronger effect = lower value 1 | locus YHR094C, strain hxt1, stronger effect = lower value 1.02 | locus YHR129C, strain ARP1, stronger effect = lower value 1.01 | locus YHR142W, strain chs7, stronger effect = lower value 1.04 | locus YHR200W, strain rpn10, stronger effect = lower value 1.01 | locus YIL066C, strain RNR3, stronger effect = lower value 1 | locus YIL073C, strain SPO22, stronger effect = lower value 1.02 | locus YIL125W, strain kgd1, stronger effect = lower value 1 | locus YIR030C, strain dcg1, stronger effect = lower value 1.03 | locus YJL092W, strain hpr5, stronger effect = lower value 1.03 | locus YJL095W, strain BCK1 (second series), stronger effect = lower value 1.02 | locus YJL095W, strain BCK1, stronger effect = lower value 1.03 and 0.999 | locus YJL115W, strain asf1, stronger effect = lower value 1.01 | locus YJL129C, strain trk1, stronger effect = lower value 1.03 | locus YJL134W, strain LCB3, stronger effect = lower value 1.01 | locus YJL154C, strain vps35, stronger effect = lower value 1.02 | locus YJL164C, strain tpk1, stronger effect = lower value 1.02 | locus YJL166W, strain qcr8, stronger effect = lower value 1.04 | locus YJL168C, strain set2, stronger effect = lower value 1.02 | locus YJL187C, strain SWE1 (second series), stronger effect = lower value 1.01 | locus YJL187C, strain SWE1, stronger effect = lower value 1.02 | locus YJR043C, strain POL32, stronger effect = lower value 0.999 | locus YJR066W, strain TOR1, stronger effect = lower value 0.937 | locus YJR075W, strain HOC1, stronger effect = lower value 1 | locus YKL009W, strain mrt4, stronger effect = lower value 1.01 | locus YKL068W, stronger effect = lower value 1.01 | locus YKL085W, strain MDH1 (second series), stronger effect = lower value 1.01 | locus YKL085W, strain MDH1, stronger effect = lower value 1.01 | locus YKL160W, strain elf1, stronger effect = lower value 1.05 | locus YKR001C, strain vps1, stronger effect = lower value 1 | locus YKR026C, strain gcn3, stronger effect = lower value 1.02 | locus YKR091W, strain srl3, stronger effect = lower value 1.02 | locus YLL001W, strain dnm1, stronger effect = lower value 1.03 | locus YLL026W, stronger effect = lower value 1.02 | locus YLL041C, strain sdh2, stronger effect = lower value 1.01 | locus YLR027C, strain aat2, stronger effect = lower value 1.01 | locus YLR039C, strain RIC1, stronger effect = lower value 1.06 | locus YLR058C, strain SHM2, stronger effect = lower value 1.01 | locus YLR102C, strain apc9, stronger effect = lower value 1.01 | locus YLR113W, strain HOG1, stronger effect = lower value 1.02 | locus YLR221C, strain rsa3, stronger effect = lower value 1.03 | locus YLR258W, strain gsy2, stronger effect = lower value 1.04 | locus YLR262C, strain YPT6 (second series), stronger effect = lower value 1.04 | locus YLR262C, strain YPT6, stronger effect = lower value 0.987 | locus YLR268W, strain sec22, stronger effect = lower value 1.01 | locus YLR320W, strain mms22, stronger effect = lower value 1.06 | locus YLR330W, strain CHS5, stronger effect = lower value 1.01 | locus YLR342W, strain FKS1 (second series), stronger effect = lower value 1.03 | locus YLR342W, strain FKS1, stronger effect = lower value 1.03 | locus YLR357W, strain rsc2, stronger effect = lower value 1.01 | locus YLR370C, strain arc18, stronger effect = lower value 1.03 | locus YLR371W, strain rom2, stronger effect = lower value 1.01 | locus YLR384C, strain iki3, stronger effect = lower value 1.03 | locus YLR418C, strain cdc73, stronger effect = lower value 1.03 | locus YML016C, strain PPZ1, stronger effect = lower value 1 | locus YML032C, strain rad52, stronger effect = lower value 0.996 | locus YML120C, strain ndi1, stronger effect = lower value 1.04 | locus YML124C, strain tub3, stronger effect = lower value 1.03 | locus YMR058W, strain fet3, stronger effect = lower value 1.01 | locus YMR078C, strain ctf18, stronger effect = lower value 1.01 | locus YMR125W, strain sto1, stronger effect = lower value 1.03 | locus YMR129W, stronger effect = lower value 1.02 | locus YMR205C, strain PFK2, stronger effect = lower value 1.05 | locus YMR223W, strain ubp8, stronger effect = lower value 1.05 | locus YMR231W, strain pep5, stronger effect = lower value 1.02 | locus YMR307W, strain GAS1, stronger effect = lower value 1.04 | locus YNL067W, strain RPL9B, stronger effect = lower value 0.995 | locus YNL071W, strain lat1, stronger effect = lower value 1.03 | locus YNL153C, strain GIM3, stronger effect = lower value 1.01 | locus YNL183C, strain NPR1, stronger effect = lower value 0.945 | locus YNL209W, strain ssb2, stronger effect = lower value 1.03 | locus YNL233W, strain BNI4, stronger effect = lower value 1.01 | locus YNL248C, strain rpa49, stronger effect = lower value 1.02 | locus YNL250W, strain rad50, stronger effect = lower value 1.03 | locus YNL271C, strain bni1, stronger effect = lower value 1.04 | locus YNL298W, strain CLA4, stronger effect = lower value 1.04 | locus YNL307C, strain MCK1, stronger effect = lower value 1.02 | locus YNL322C, strain KRE1 (second series), stronger effect = lower value 1.04 | locus YNR049C, strain mso1, stronger effect = lower value 1.02 | locus YNR052C, strain pop2, stronger effect = lower value 1.01 | locus YOL006C, strain TOP1, stronger effect = lower value 1.03 | locus YOL012C, strain htz1 2.14 | locus YOL147C, strain pex11, stronger effect = lower value 1.02 | locus YOR001W, strain rrp6, stronger effect = lower value 1 | locus YOR061W, strain CKA2, stronger effect = lower value 1.01 | locus YOR069W, strain VPS5, stronger effect = lower value 1.01 | locus YOR070C, strain gyp1, stronger effect = lower value 1.03 | locus YOR080W, strain dia2, stronger effect = lower value 1.02 | locus YOR083W, strain WHI5, stronger effect = lower value 1.04 | locus YOR106W, strain vam3, stronger effect = lower value 1.05 | locus YOR136W, strain idh2, stronger effect = lower value 1.01 | locus YOR144C, strain elg1, stronger effect = lower value 1 | locus YOR184W, strain ser1, stronger effect = lower value 1.01 | locus YOR231W, strain MKK1, stronger effect = lower value 0.999 | locus YOR265W, strain rbl2, stronger effect = lower value 1.02 | locus YOR270C, strain vph1, stronger effect = lower value 1.03 | locus YOR290C, strain snf2, stronger effect = lower value 0.982 | locus YOR316C, strain cot1, stronger effect = lower value 1.01 | locus YPL051W, strain arl3, stronger effect = lower value 1.02 | locus YPL055C, strain LGE1, stronger effect = lower value 1.01 | locus YPL078C, strain atp4, stronger effect = lower value 1.04 | locus YPL106C, strain sse1, stronger effect = lower value 1 | locus YPL240C, strain hsp82, stronger effect = lower value 1.01 | locus YPL241C, strain CIN2, stronger effect = lower value 0.999 | locus YPL256C, strain CLN2, stronger effect = lower value 0.974 | locus YPR119W, strain clb2, stronger effect = lower value 1.01 | locus YPR141C, strain kar3, stronger effect = lower value 1.02 | locus YPR163C, strain tif3, stronger effect = lower value 1.02 | locus YPR167C, strain met16, stronger effect = lower value 1.02 | strain wtn01, stronger effect = lower value 1.02
